In PubChem BioAssay (NCI):
The panel holds about 79,000 compounds, 15% with a hit somewhere; the sample as a whole holds those more often. Active and inactive are the calls of the source. No stated cut-off is given here; in the data, active means growth inhibition above about 70%; inactive means the rest. Where a SMILES comes first, the peptide text is derived from it. The star is where a group is joined. Cbz = O=C(OCc1ccccc1)*

Columns and labels:
[1] = NCI Yeast Anticancer Drug Screen. Data for the rad50 strain (AID 155);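 further: 0% = growth of vehicle-only cultures of the same strain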; details: S. cerevisiae rad50 strain growth inhibition; at 50.0 µM; hits give high values
Method in brief: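 Vehicle-treated cultures provide the reference for the growth inhibition reported for compound-exposed, repair-deficient yeast.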

[2] = NCI Yeast Anticancer Drug Screen. Data for the mec2-1 strain (AID 157); details: S. cerevisiae mec2-1 strain, at 50.0 µM, hits give high values
Method in brief: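 Mutant yeast (mec2-1) grown with compound; growth inhibition relative to vehicle control reported.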

[3] = NCI Yeast Anticancer Drug Screen. Data for the sgs1 mgt1 strain (AID 161);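 further: 0% = growth of cultures given vehicle only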; details: S. cerevisiae sgs1 mgt1 strain, at 50.0 µM, hits give high values
Method in brief: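 Growth of a repair-deficient yeast mutant was monitored after compound treatment and expressed as inhibition relative to vehicle-treated cultures.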

[4] = NCI Yeast Anticancer Drug Screen. Data for the cln2 rad14 strain (AID 165);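 further: 0% = growth equal to vehicle treated cultures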; details: S. cerevisiae cln2 rad14 strain, at 50.0 µM, hits give high values
Method in brief: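 Readout is yeast growth inhibition versus vehicle-treated controls, using a strain with cln2 and rad14 alterations exposed to compound.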

[5] = NCI Yeast Anticancer Drug Screen. Data for the bub3 strain (AID 167); details: S. cerevisiae bub3 mutant strain, at 50.0 µM, hits give high values
Method in brief: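 Mutant yeast screening strain plus compound; vehicle-treated cultures serve as the 0% inhibition reference.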

[6] = NCI Yeast Anticancer Drug Screen. Data for the mlh1 rad18 strain (AID 175); details: S. cerevisiae mlh1 rad18 strain growth inhibition; at 50.0 µM; hits give high values
Method in brief: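 Genetically defined yeast (DNA repair-deficient) exposed to compounds; growth inhibition determined relative to vehicle.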

Measured: growth inhibition

Brc1cc2c(cc1CC1CCCCO1)OCO2 (stereo not drawn)
inactive: [1] -6.5% | [2] -17.1% | [3] 1.4% | [4] -61.9% | [5] -4.9% | [6] 0.85%

Cc1cc(=NO)cc(C)n1O
inactive: [1] 43.5% | [2] 21% | [3] 54.9% | [4] -3.3% | [5] 3.55% | [6] 7.85%

CC12CCC3[C@@H](CC3(C)C)C(O)(CCC1=O)C2 (stereo partly drawn)
inactive: [1] -10.4% | [2] -9.35% | [3] -10.8% | [4] -23.9% | [5] -5.35% | [6] -57.1%

CC(C)NC(=O)C1CC2C=CC1C2 (stereo not drawn)
inactive: [1] 7.7% | [2] 1.3% | [3] 1.75% | [4] 3.25% | [5] -9.85% | [6] 14.8%

O/N=C(\CC(O)(C(F)(F)F)C(F)(F)F)c1cccs1
inactive: [3] 45.6%
active: [1] 81% | [2] 76.9% | [4] 87.5% | [5] 75.8% | [6] 93.5%

COCCCNc1ncnc2c1cnn2-c1ccc(Cl)cc1
inactive: [1] -1.3% | [2] -4.75% | [3] -0.25% | [4] 9.8% | [5] -9.45% | [6] -4.45%

Cc1ccnc(N=C(N)Nc2cc(C)ccn2)c1
inactive: [1] 19.6% | [2] 26.4% | [3] 13.1% | [4] 11.2% | [5] 6.75% | [6] 8.85%

[N-]=[N+]=CC(=O)C1OC1c1ccc2ccccc2c1 (stereo not drawn)
inactive: [1] 0.8% | [2] 21.6% | [3] 0.8% | [4] 1.5% | [5] 14.3% | [6] 22.9%

O=C(O)CCC(=O)Oc1ccc(O)c2c1CCCC2=O
inactive: [1] -6.95% | [2] 1.65% | [3] -0.95% | [4] -17.8% | [5] -1.3% | [6] -9.15%

CC(O)C(NC(=O)C(Cc1ccc(O)cc1)NC(=O)OCc1ccccc1)C(=O)O (stereo not drawn) (Cbz-Tyr-Thr-OH; configuration not given here)
inactive: [1] -9.65% | [2] -4.25% | [3] -2.05% | [4] -35.8% | [5] -4.85% | [6] -0.7%

CCN(CC)CCC(O)(Cc1ccccc1)c1cccc(Cl)c1 (stereo not drawn)
inactive: [1] 21.6% | [2] 7.95% | [3] 5.75% | [4] -67.5% | [5] 16.6% | [6] 21.4%

COC(=O)c1ccccc1NC(=O)Nc1ccccc1
inactive: [1] 3.1% | [2] 9.35% | [3] 3.25% | [4] -14.9% | [5] 4.25% | [6] 8.35%

CCOc1nc(OCC)c2cnn(C)c2n1
inactive: [1] 6.3% | [2] 1.75% | [3] -3.55% | [4] -28.8% | [5] 7.55% | [6] -3.55%

CCOC(=O)/C(C#N)=C/NC(N)=O
inactive: [1] -2.55% | [2] 3.05% | [3] -10.1% | [4] -10% | [5] 1.95% | [6] -12.6%

CCCCCCCCCCCCCCCCCCNC(=O)N(C)Cc1ccccc1
inactive: [1] 17.5% | [2] 1.65% | [3] -0.65% | [4] -4.75% | [5] -1% | [6] -8.05%

ClCCCN1CCN(CCCCl)CC1
active: [1] 80.2% | [2] 70% | [3] 85% | [5] 80.5%
inactive: [4] 62.1% | [6] 7.75%

CC(=O)c1cc2ccccc2o1
inactive: [1] 17.6% | [2] 1.4% | [3] -4% | [4] 0.05% | [5] -6.7% | [6] 4.6%

CC(=O)Oc1cccc(/C=C/C(=O)O)c1
inactive: [1] 19% | [2] 29.3% | [3] 22.9% | [4] 3.75% | [5] 39.6% | [6] 18.9%

Clc1ccc2sc(-c3ccccc3)nc2c1
inactive: [1] -22.8% | [2] -18.4% | [3] -4.45% | [4] -23.1% | [5] 7.45% | [6] -3.6%

CCCCNC(=O)c1ccccc1C
inactive: [1] 4.8% | [2] 4.7% | [3] -6.7% | [4] -34.9% | [5] 2.25% | [6] 1.35%

CC(=O)Nc1ccccc1NOC(=O)c1ccccc1NC(C)=O
inactive: [1] -3.1% | [2] -8.9% | [3] 4.45% | [4] 32.7% | [5] 25.1% | [6] 18.1%

CC(=O)NC(CCCCNC(=O)OCc1ccccc1)C(=O)O (stereo not drawn)
inactive: [1] -22.9% | [2] -12.9% | [3] -22.6% | [4] 11.9% | [5] -12.8% | [6] -32.8%

CCOC(=O)C(=CN(C)c1ccc([N+](=O)[O-])cc1)C(=O)OCC
inactive: [1] 0.15% | [2] 6.65% | [3] 15.6% | [4] 12.1% | [5] 24.4% | [6] 15.5%

O=C1Nc2c(cccc2-c2ccccc2)C(=O)C1(O)c1ccccc1 (stereo not drawn)
inactive: [1] -0.35% | [2] -1.2% | [3] -0.6% | [4] -9.8% | [5] -2.6% | [6] -3.95%

CCOC(=O)N1c2ccccc2S(=O)(=O)c2ccccc21
inactive: [1] 40.5% | [2] -10.3% | [3] -26.4% | [4] -16.1% | [5] -22.9% | [6] -52.2%

CCC(Cc1ccco1)C(=O)NC(N)=O (stereo not drawn)
inactive: [1] -10.2% | [2] 4.4% | [3] -9.8% | [4] -9.1% | [5] 0.65% | [6] 11.3%

CCOC(=O)C1=C(C(=O)c2cccc3ccccc23)C(c2cccc([N+](=O)[O-])c2)C(C(=O)c2cccc3ccccc23)=C(C(=O)OCC)N1
inactive: [1] -12.9% | [2] -7.75% | [3] 13.7% | [4] -26.3% | [5] -45.6% | [6] -25.2%

O=C1C(N=Cc2c(O)ccc3ccccc23)CON1C(c1ccccc1)(c1ccccc1)c1ccccc1 (stereo not drawn)
inactive: [1] 55.5% | [2] 37.5% | [3] 28.9% | [4] 20.1% | [5] 3.55% | [6] 40.5%

Cc1ccnc(NC(NC(=O)c2ccccc2)(C(F)(F)F)C(F)(F)F)c1
inactive: [1] 4.75% | [2] 3.5% | [3] 12.8% | [4] 23.2% | [5] -8.05% | [6] -39.5%

C#CCOCn1cc(C)c(=O)[nH]c1=O
inactive: [1] 0.4% | [2] -0.1% | [3] 16.5% | [4] 10.4% | [5] 0.05% | [6] 12.4%

Cc1ncc([N+](=O)[O-])n1CCNC(=O)CCCCCn1ccnc1[N+](=O)[O-]
inactive: [1] 3.1% | [2] -4.05% | [3] -9.45% | [4] 19.7% | [5] -6.15% | [6] -35.2%

CC1NC(C)c2ccc3ccccc3c2O1 (stereo not drawn)
inactive: [1] -4.85% | [2] -12.7% | [3] -25.1% | [4] -9.35% | [5] -11.2% | [6] -6.15%

O=[N+]([O-])c1ccc(OCC#CCOc2ccc([N+](=O)[O-])c(C(F)(F)F)c2)cc1C(F)(F)F
inactive: [1] 31.4% | [2] -13.6% | [3] -0.2% | [4] 4.65% | [5] -2.3% | [6] -3.75%

CCSCN1CCN(CSCC)CC1
inactive: [1] 1.35% | [2] 1.15% | [3] 3.5% | [4] 27.5% | [5] -11.9% | [6] -5.05%

CN(C)c1ccc(/C=N/NC(=O)c2ccc(N)cc2)cc1
inactive: [1] 1.35% | [2] 5.15% | [3] -12.7% | [4] -12.4% | [5] -2.4% | [6] 14.3%

COC1C(OC(N)=O)C(O)C(Oc2ccc3c(O)c(NC(=O)c4ccc(O)c(CC=C(C)C)c4)c(=O)oc3c2C)OC1(C)C (stereo not drawn)
inactive: [1] 7.2% | [2] -23.4% | [3] 1.7% | [4] -6.1% | [5] 9.1% | [6] 26.4%

CC(=O)Nc1nc(C)c(CC/C=C/c2ccc([N+](=O)[O-])cc2)c(=O)[nH]1
inactive: [1] 4.75% | [2] 32.6% | [3] -3.8% | [4] 2.95% | [5] -8.15% | [6] -6.1%

COc1cc(NCCCCCNC(C)C)c2nccc(C)c2c1
inactive: [1] 42.2% | [2] 43.1% | [3] 56.6% | [4] 28.6% | [5] 27.9% | [6] 50.5%
